Laboratory results reported in PubChem BioAssay AID686979 (National Center for Advancing Translational Sciences (NCATS), 2013).
In all, about 420,000 compounds went through this assay and about 50,000 (12%) were called active. A call without a number means that no potency is given here. Not shown: some 26% with an inconclusive outcome. Many of the other results were omitted from the sample, so actives are more common in it than they were. Unmarked numbers belong to inactive results. Calls follow the shape of the dose curve; as a rule, active = well fitted inhibition curve with a large enough effect; inconclusive = small, poorly fitted or top-dose-only effect; inactive = flat fitted curve, though single readings scatter.

Assay: qHTS for Inhibitors of human tyrosyl-DNA phosphodiesterase 1 (TDP1): qHTS in cells in presence of CPT; also: nearly all actives have a fitted effect of over 55% in size
Settings: chicken DT40 Tdp1-/-;hTDP1 cells + 20 nM CPT, ATP luminescence, 48 h; series mostly up to 46.2 µM
Outline: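 Cell growth measured by CellTiter-Glo luminescence after a minimum 48 h, 37 C compound exposure with 20 nM CPT in Tdp1-knockout DT40 cells stably expressing hTDP1, seeded 400/well; qHTS titration format.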
Potency is read from the fitted curve at half-maximal effect.

SMILES	Potency	activity change, negative = growth inhibition
COc1ccc(/C=N/NC(=O)c2ccccc2)cc1OS(=O)(=O)c1ccccc1	inactive	
CCc1nn(CC(=O)NCC(C)c2ccccc2)c(=O)c2cc3occc3n12 (stereo not drawn)	inactive	
COc1cccc(NC(=O)N2CCC(NC(=O)C(Cc3cccc(C)c3)NC(C)=O)CC2)c1 (stereo not drawn)	inactive	
Cc1ccc(NC(=S)N(Cc2ccco2)C(C)c2cccs2)cc1 (stereo not drawn)	inactive	
CCOc1ccc(CCNC(=O)COC(=O)c2ccc(C)c(S(=O)(=O)N3CCOCC3)c2)cc1OCC	inactive	
CCc1ccc(NC(=O)CN2CCC(C(=O)c3ccc(OC)cc3)CC2)cc1	5.8 µM (active)	
OC(COCC1COc2ccccc2O1)CN1CCN(c2ccc(F)cc2)CC1 (stereo not drawn)	13 µM (active)	
Cn1nnnc1SCC(=O)NNC(=O)c1ccc(Br)cc1	inactive	
COC(=O)C1=C(C(=O)OC)[C@@H]2N(Cc3ccccc3)c3ccccc3[C@@]23C[C@@H](C(=O)OC)N(S(=O)(=O)c2ccc(C(F)(F)F)cc2)C3=N1	inactive	
CCCCN(CC)C(=O)C1CCCN(S(=O)(=O)c2cccc3nsnc23)C1 (stereo not drawn)	25.9 µM (active)	
COc1ccc(OC)c(Nc2nc(-c3ccc(O)c(O)c3)cs2)c1	0.82 µM (active)	
COc1ccc(N2CCN(c3ccc([N+](=O)[O-])cc3Cl)CC2)cc1	inactive	
CC(=O)Nc1ccc(OCC(O)CN2CCN(c3ccccc3Cl)CC2)cc1 (stereo not drawn)	inactive	
O=C(/C=C/c1ccc(F)cc1)NCCNC(=O)/C=C/c1ccc(F)cc1	inactive	
CC(=O)Nc1ccc(C(=O)CSc2nc3ccc(C)cc3[nH]2)cc1	inactive	
CCOC(=O)c1sc(=NC(=O)c2ccc(Br)cc2)n(C)c1C	inactive	
Cc1c(C(C)CCCO)oc(=O)c2c1Oc1c(C)c(C(C)C[C@@H](C)O)oc(=O)c1C2 (stereo partly drawn)	inactive	
Cc1ccc(OCC(=O)Nc2ccc(S(=O)(=O)Nc3ccccn3)cc2)cc1	inactive	
CC1(C(=O)NS(=O)(=O)c2cccs2)CCN1C(=O)Cc1ccc(-c2ccccc2)cc1 (stereo not drawn)	inactive	
CC1CCN(C(=O)COC(=O)c2cc(S(=O)(=O)N3CCOCC3)ccc2Cl)CC1	inactive	
N#CCSc1nc2ccc(N3CCOCC3)cc2c(=O)n1CCc1ccccc1	23.1 µM (active)	
Cc1nc(N2CCOCC2)c2c(C(=O)NCc3cccc(Cl)c3)c(C)oc2n1	inactive	
O=C(OCCOc1ccccc1F)c1cc(S(=O)(=O)N2CCOCC2)ccc1F	inactive	
COc1ccc(OCC(O)CN(C)C(=O)C(C)Oc2ccccc2)cc1 (stereo not drawn)	inactive	
Cc1cccc(C)c1NC(=O)CSc1nc2c([nH]1)c(=O)n(C)c(=O)n2C	inactive	
Cc1ccccc1Nc1nnc(C)c(=O)[nH]1	inactive	
COC(=O)c1c(OCc2ccc(F)cc2)cc(=O)n2c1CCN(Cc1ccc3cccnc3c1)CC2		8.77% [at 9.04 µM]

SMILES	Potency	activity change, negative = growth inhibition
COc1ccc(CCNc2nc(C)cc(C)n2)cc1OC	inactive	
CC(Oc1ccc(F)cc1)C(=O)Nc1cc(S(=O)(=O)N2CCOCC2)ccc1N1CCN(C)CC1 (stereo not drawn)	inactive	
Cc1ccc(Nc2c(-c3ccc(Cl)cc3)nc3sccn23)c(C)c1	inactive	
CCCCCCSc1ccc([C@@H]2[C@@H]3C(=O)N(CC)C(=O)[C@@H]3[C@]3(C(=O)OC)CCCCN23)cc1OC	20.6 µM (active)	
Nc1nonc1-c1nc2ccccc2n1Cc1ccc(F)cc1	16.4 µM (active)	
COC(=O)c1ccc(/C=N/OCC(=O)Nc2cc(F)ccc2F)cc1	inactive	
Cc1cc(C)cc(OCC(=O)Nc2nc(-c3ccc(F)cc3)ns2)c1	inactive	
COC(=O)C(Cc1c[nH]c2ccccc12)NC(=O)CCNC(=O)c1ccco1 (stereo not drawn)	inactive	
CC1=NN(C(=O)Cc2ccc(C)cc2)C(O)(c2cccnc2)C1 (stereo not drawn)	inactive	
CCOC(=O)C1CCCN(CC(=O)Nc2cc(C)c3c(=O)oc4ccccc4c3n2)C1 (stereo not drawn)	inactive	
COc1ccc(N2c3ccccc3CN(Cc3ccccc3)[C@@H](C)[C@H]2Cc2ccc(-c3ccccc3)cc2)cc1	23.1 µM (active)	
COc1ccccc1NC(=O)CCN1CCN(c2ccc(Cl)cc2)CC1	14.6 µM (active)	
CCOC(=O)c1ccc(NC(=O)CSc2ncccn2)cc1	inactive	
Cc1c(C)n2c(SCC(=O)NC3CCCC3)nnc2[nH]c1=O	inactive	
Cc1cc(C)cc(Oc2c(C(F)(F)F)oc3cc(OCC(=O)O)ccc3c2=O)c1	inactive	
Cc1ccc(S(=O)(=O)N2CCCCC2)cc1C(=O)N1CCN(CCO)CC1	inactive	
Cc1n[nH]c(=O)c2c(NC(=O)CSc3cc(Cl)ccc3Cl)oc(C)c12	inactive	
O=C(CCc1ccccc1)NNC(=O)c1ccc(Br)cc1	inactive	
CCCCCc1ccc(-c2cn(Cc3ccc4ccccc4c3)nn2)cc1	inactive	
NC(=O)[C@H]1CC2(CC(c3cccc(NC(=O)[C@H]4CCC(=O)N4)c3)=NO2)CN1C(=O)c1ccccc1C(=O)c1ccccc1 (stereo partly drawn)	inactive	
C=Cn1c(C(=O)O)ccc1-c1ccc(OC)cc1	inactive	
Cc1ccc(NC(=O)N2CCC(O)(c3cccnc3)CC2)cc1	inactive	
CCOc1ccc(N(CC(=O)NCCc2ccc(F)cc2)S(=O)(=O)c2ccccc2)cc1	20.6 µM (active)	
Cc1ccc(C(=O)OCC(=O)N2CCCCCC2)cc1S(=O)(=O)N1CCOCC1	inactive	
CCOC(=O)c1ccc(-n2c(C)nc3c(cnn3-c3ccccc3C)c2=O)cc1	inactive	
COc1ccc2oc(-c3ccc(C)c(NC(=O)c4sc5ccccc5c4Cl)c3)nc2c1	inactive	
